According to PubChem BioAssay (NCI):
This is part of a sample that, as a whole, favours compounds with a hit. Of some 83,000 tested, about 20% had one in any assay.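 The endpoint reported here, percent growth, reads 100 for growth as untreated, 0 for no net growth and -100 for all cells dead.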 Activity calls are given as the source filed them. Rule for the calls: active = growth percent below 10; inactive = the rest.

Assays:
Test in all cases: NCI-60 one-dose screen, 48 h (100 = growth as untreated, 0 = no growth, -100 = all killed)
Details in all cases: 10 µM unless noted
T-47D breast = tested on: T-47D breast
BT-549 breast = tested on: BT-549 breast
MDA-MB-435 melanoma = tested on: MDA-MB-435 melanoma
SW-620 colon = tested on: SW-620 colon
MCF7 breast = tested on: MCF7 breast
HCT-116 colon = tested on: HCT-116 colon
HCC-2998 colon = tested on: HCC-2998 colon
KM12 colon = tested on: KM12 colon
MDA-MB-468 breast = tested on: MDA-MB-468 breast

Measured: growth

Cc1cc(=O)oc2cc(OCCCCOc3ccc(/C=C/C(=O)Nc4ccccc4N)cc3)ccc12
inactive: T-47D breast 31.4% | MDA-MB-435 melanoma 78.3% | SW-620 colon 71.9% | MCF7 breast 18.6% | HCT-116 colon 45.6% | HCC-2998 colon 89% | KM12 colon 31.2% | MDA-MB-468 breast 34.2%
active: BT-549 breast -23.9%

COc1ccc(Cc2nn(CC(=O)N/N=C/c3ccc(F)cc3)c(=O)c3c(C)noc23)cc1
inactive: BT-549 breast 43.2% | MDA-MB-435 melanoma 48.1% | SW-620 colon 61.4% | MCF7 breast 56.5% | HCC-2998 colon 39.3% | KM12 colon 73.1% | MDA-MB-468 breast 63.2%
active: T-47D breast -14.1% | HCT-116 colon 5.98%

O=C1CCCc2cc(OCC(=O)N3CCCCC3)ccc2N1
inactive: T-47D breast 108% | BT-549 breast 126% | MDA-MB-435 melanoma 108% | SW-620 colon 106% | MCF7 breast 94% | HCT-116 colon 114% | HCC-2998 colon 122% | KM12 colon 108% | MDA-MB-468 breast 107%

COC1=C[C@]23CCC(=O)N2CCc2cc4c(cc2[C@@H]3[C@@H]1OC(=O)[C@H](C)O)OCO4
inactive: T-47D breast 42.4% | MDA-MB-435 melanoma 34.6% | SW-620 colon 13.6% | KM12 colon 18.9%
active: BT-549 breast 2.51% | MCF7 breast -5.57% | HCT-116 colon 1.88% | HCC-2998 colon -29.9% | MDA-MB-468 breast -17%

COc1ccc2[nH]cc(-c3nnc(N)nc3-c3c[nH]c4ncc(Br)cc34)c2c1
inactive: T-47D breast 53.8% | BT-549 breast 93% | MDA-MB-435 melanoma 102% | SW-620 colon 88.8% | MCF7 breast 62.2% | HCT-116 colon 75.2% | HCC-2998 colon 110% | KM12 colon 91.4% | MDA-MB-468 breast 79.9%

COc1ccc2oc(=O)c(C3(C)NC(=O)c4c(/C=C/C(=O)OC(C)(C)C)cccc4N3)cc2c1 (stereo unspecified)
active: T-47D breast 6.58% | BT-549 breast 3.69%
inactive: MDA-MB-435 melanoma 46.7% | SW-620 colon 63.8% | MCF7 breast 24.1% | HCT-116 colon 30% | HCC-2998 colon 62.1% | KM12 colon 47% | MDA-MB-468 breast 31.7%

CN(C)c1nc(NCCNS(=O)(=O)c2ccc(C3=Nc4c(N)nc(N)nc4NC(c4ccc(Cl)cc4)C3)cc2)nc(Nc2ccc(F)cc2)n1 (stereo unspecified)
active: MCF7 breast 2.35% | HCC-2998 colon -0.0718% | MDA-MB-468 breast -35.5%
inactive: T-47D breast 33.8% | BT-549 breast 15.4% | MDA-MB-435 melanoma 32.3% | SW-620 colon 33.4% | HCT-116 colon 15.3% | KM12 colon 19.4%

C=C1CCC2C3(C)COC(c4ccc(F)cc4)OC3CCC2(C)C1C/C=C1/C(=O)OCC1O (stereo unspecified)
active: T-47D breast -16.5% | BT-549 breast -85.8% | MDA-MB-435 melanoma -35.5% | SW-620 colon -69.8% | MCF7 breast -30.7% | HCT-116 colon -74.2% | HCC-2998 colon -69.7% | KM12 colon -44.7% | MDA-MB-468 breast -50.5%

COc1cc(/C=C/C(=O)c2ccccc2)ccc1Oc1nc(Nc2ccc(F)cc2)nc(N(C)C)n1
active: BT-549 breast -6.57% | SW-620 colon -0.837% | MCF7 breast 5.96% | HCT-116 colon -83.1%
inactive: T-47D breast 13% | MDA-MB-435 melanoma 24.9% | HCC-2998 colon 59% | KM12 colon 40.8% | MDA-MB-468 breast 21.5%

COc1ccc(/C=C2\C(=N)N=C(SCc3nc4ccccc4[nH]3)NC2=O)cc1
inactive: T-47D breast 87.9% | BT-549 breast 106% | MDA-MB-435 melanoma 105% | SW-620 colon 98.8% | MCF7 breast 99.1% | HCT-116 colon 105% | HCC-2998 colon 116% | KM12 colon 105% | MDA-MB-468 breast 119%

C=C1CCC2C3(C)COC(c4cccc(F)c4)OC3CCC2(C)C1C/C=C1/C(=O)OCC1O (stereo unspecified)
active: T-47D breast -5.25% | BT-549 breast -82.2% | MDA-MB-435 melanoma -10.3% | SW-620 colon -63% | MCF7 breast -7.05% | HCT-116 colon -73.8% | HCC-2998 colon -51% | KM12 colon -27.8% | MDA-MB-468 breast -35.2%

CCCCCCCCOc1cccc(S(=O)(=O)Nc2ccc(C)cc2C(=O)O)c1
inactive: T-47D breast 105% | BT-549 breast 115% | MDA-MB-435 melanoma 98.5% | SW-620 colon 96.5% | MCF7 breast 89.8% | HCT-116 colon 85.1% | HCC-2998 colon 119% | KM12 colon 96.9% | MDA-MB-468 breast 81.8%

Cc1cccc(NC(=O)CN2CCN(c3ncnc4c3cnn4-c3ccccc3)CC2)c1
inactive: T-47D breast 72.1% | BT-549 breast 89.9% | MDA-MB-435 melanoma 93.4% | SW-620 colon 92% | MCF7 breast 74.8% | HCT-116 colon 58.6% | HCC-2998 colon 107% | KM12 colon 90.4% | MDA-MB-468 breast 89.2%

N/C(=N\c1nc2ccccc2s1)NC(=O)Nc1ccccc1Br
active: BT-549 breast -7.4% | MDA-MB-435 melanoma -63.9% | SW-620 colon 5.64% | MCF7 breast 8.24% | HCT-116 colon -51.4% | HCC-2998 colon -21% | KM12 colon -48.2% | MDA-MB-468 breast -29.3%
inactive: T-47D breast 45.3%
